Rows were chosen to be rich in hits. Some 3.2% of all compounds tested hit in one or more screens of this group.
MEKK3 PB1 HTS – MEKK3-MEK5 PB1 interaction, increase or decrease; binding response (% of control), % at 10 µM; 290,000 tested, 1.4% active; Q99759; bead-based flow cytometry, Alexa488-MEK5 binding to MEKK3; actives lie on both sides; 0 = blocked by unlabeled MEK5, 100 = vehicle; AID 1529;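 active = binding response more than 3 SD above or below the average of its plate-row segment, actives on both sides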;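 note: Alexa488 bead fluorescence after subtracting the streptavidin-only scavenger bead signal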
SKN-1 block – inhibitors of C. elegans SKN-1. AID 624304. C. elegans VP596 Pgst-4::GFP/RFP ratio, acrylamide-induced, 24 h. 360,000 tested, 0.49% active. inhibition, % at 21.8 µM;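 active = interference check ratio from 0.5 to 1.5 plus GFP to RFP signal ratio inhibition reaching or exceeding a fixed threshold, cut at about 30% in these data, passing the limit was not always enough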
MEKK2 mut-MEK5 – signal of MEK5 binding to mutant human MEKK2 PB1 domain. bead flow cytometry, Alexa488-MEK5 binding to MEKK2 mutant. 290,000 tested, 0.35% active. percent response, % at 10 µM; in the data active = percent response above about 24%, passing the limit was not always enough
CendR NRP1 mod – NRP-1/CendR interaction modulation | O14786 | FAM-RPARPAR peptide binding to NRP-1, fluorescence polarization | inhibition, % at 25 µM | 360,000 tested, 0.85% active;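 active = inhibition or corrected inhibition above about 18%, plus a signal ratio from 0.5 to 1.5, limit read from the data, passing the limit was not always enough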
Target sequence (O14786 whole entry, looked up): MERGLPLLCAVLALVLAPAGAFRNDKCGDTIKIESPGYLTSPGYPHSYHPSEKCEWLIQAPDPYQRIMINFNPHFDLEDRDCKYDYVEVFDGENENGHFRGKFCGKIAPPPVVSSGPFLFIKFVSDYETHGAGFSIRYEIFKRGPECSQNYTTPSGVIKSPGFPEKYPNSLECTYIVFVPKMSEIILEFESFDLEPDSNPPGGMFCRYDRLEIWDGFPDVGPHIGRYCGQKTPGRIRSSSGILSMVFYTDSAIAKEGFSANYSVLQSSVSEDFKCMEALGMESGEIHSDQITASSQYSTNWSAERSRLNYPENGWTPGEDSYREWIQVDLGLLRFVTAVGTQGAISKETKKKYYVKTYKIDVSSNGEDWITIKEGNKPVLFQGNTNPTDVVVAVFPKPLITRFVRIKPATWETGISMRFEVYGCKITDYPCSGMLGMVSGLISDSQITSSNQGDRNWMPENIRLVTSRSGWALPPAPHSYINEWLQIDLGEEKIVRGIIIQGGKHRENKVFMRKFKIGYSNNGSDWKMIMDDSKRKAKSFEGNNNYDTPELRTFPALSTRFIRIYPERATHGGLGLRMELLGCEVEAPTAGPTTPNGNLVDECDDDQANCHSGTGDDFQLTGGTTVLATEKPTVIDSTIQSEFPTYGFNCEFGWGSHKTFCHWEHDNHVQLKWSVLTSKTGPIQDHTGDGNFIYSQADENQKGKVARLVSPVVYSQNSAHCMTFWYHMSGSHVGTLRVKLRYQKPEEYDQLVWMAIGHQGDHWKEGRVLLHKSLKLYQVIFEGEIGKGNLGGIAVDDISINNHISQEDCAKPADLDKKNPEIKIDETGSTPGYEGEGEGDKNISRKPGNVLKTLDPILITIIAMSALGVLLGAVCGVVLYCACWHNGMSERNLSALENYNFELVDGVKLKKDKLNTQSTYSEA
MEKK2 WT-MEK5 – raises or lowers MEK5 binding to wildtype human MEKK2 PB1 domain. binding response (% of control), % at 10 µM. 290,000 tested, 1.1% active. AID 1531. bead flow cytometry, Alexa488-MEK5 binding to MEKK2 WT; actives lie on both sides; in the data active = binding response below about 67% or above about 130%
MEKK2wt confirm – raises or lowers MEK5 binding to wildtype human MEKK2, retest; shares compounds with MEKK3 PB1 HTS; 5,900 tested, 2.4% active; AID 1892; binding response (% of control), % at 10 µM; bead flow cytometry, Alexa488-MEK5 binding to MEKK2 WT; actives lie on both sides; in the data active = binding response below about 16% or above about 210%; inactive = in between
MEKK2mut-MEK5 – signal of MEK5 binding to mutant human MEKK2, retest; shares compounds with MEKK3 PB1 HTS; bead flow cytometry, Alexa488-MEK5 binding to MEKK2 mutant; percent response, % at 10 µM; 5,900 tested, 2% active; in the data active = percent response mostly above about 71%, no sharp cut-off; inactive = mostly below about 38%;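 note: higher means compound restores mutant binding toward wildtype level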
MEKK3-MEK5 inh – confirmation of inhibitors of MEK5 binding to human MEKK3. shares compounds with MEKK3 PB1 HTS. bead flow cytometry, Alexa488-MEK5 binding to MEKK3; hits give low values. binding response (% of control), % at 10 µM. 5,900 tested, 1.8% active;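 active = binding response below 72% of control, or above a set upper limit, though filed actives all read lower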;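 note: 100% = DMSO only wells and 0% = binding blocked by excess unlabeled MEK5; lower values mean stronger disruption of MEK5 binding to MEKK3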
The depositor's hits bear a star; · = not tested or not shown; + = active, no number; ! = not confirmed by another sample; [ ] = remark or other dose.

SMILES | MEKK3 PB1 HTS | SKN-1 block | MEKK2 mut-MEK5 | CendR NRP1 mod | MEKK2 WT-MEK5 | MEKK2wt confirm | MEKK2mut-MEK5 | MEKK3-MEK5 inh
Cc1cc(C(=O)CSc2nc3ccccc3c(=O)[nH]2)c(C)n1CC1CCCO1 (stereo not drawn) | 99 | -4 | -7 | -15 | 91 | · | · | ·
OC(COc1ccccc1Cl)CN1CCN(CC(O)COc2ccccc2Cl)CC1 (stereo not drawn) | 109 | -25 | 35* | 12 | 150* | 155 | 27 | 104
N#Cc1c(-c2cccnc2)cc(-c2ccccc2)nc1N | 129* | 31 | 21 | 14 | 111 | 97 | -3 | 100
COc1cccc(Nc2nc3ccccc3n3nnnc23)c1 | 2.0*[inhibitor] | 2 | -14 | -23 | 3.0*[inhibitor] | 104 | -1 | 100
C[C@@H]1CN([C@@H](C)CO)C(=O)c2cc(Br)cnc2O[C@H]1CN(C)C(=O)CN1CCOCC1 | · | -8 | · | 0 | · | · | · | ·
O=C(NCc1ccco1)c1cccs1 | 77*[inhibitor] | 4 | -11 | -9 | 84 | 100 | -1 | 97
CCc1ccc2c(c1)C(c1ccc(N3CCOCC3)cc1)=NNC(c1ccncc1)=N2 | 148* | -3 | 7 | 17 | 131 | 103 | 0 | 104
C#CCOCCOCCOCCNc1nc(N2CCN(C(=O)C([C@@H](C)CC)n3cc(C(N)CO)nn3)CC2)nc(N2CCN(C(=O)[C@H](CCC(=O)O)n3cc(C(N)[C@H](C)CC)nn3)CC2)n1 (stereo partly drawn) | 82 | · | 1 | · | 69 | · | · | ·
CCN(CC)CCOC(=O)c1cccc(OC)c1 | 92 | -8 | -3 | -5 | 93 | · | · | ·
O=C(CCS(=O)(=O)c1ccc(Br)cc1)N1CCCCCC1 | 97 | 15 | -8 | -8 | 103 | · | · | ·
CCC1=C(OC(=O)N(CC)CC)N2C(=O)OC(=NCCc3c[nH]c4ccccc34)[C@]2(Cc2ccccc2)[C@H]2C1=CC[C@H]1C(=O)N(CC(=O)OC)C(=O)[C@H]12 | 2.0*[inhibitor] | 1 | 0 | 2 | 2.0*[inhibitor] | 98 | -4 | 99
O=C1CCc2cc(Br)ccc2O1 | · | 11 | · | -10 | · | · | · | ·
CCCCc1nnc(NC(=O)CSc2nc(O)c(-c3ccccc3)c(=O)[nH]2)s1 | 117 | -8 | 533* | -3 | · | 102 | 0 | 103
CCN(CC)CCCN(C(=O)c1cccs1)c1nc(-c2ccc(OC)cc2)cs1 | 97 | -10 | 2 | 5 | 143* | 116 | 13 | 104
Cc1ccccc1NC(=O)COc1nsnc1N1CCOCC1 | 2.0*[inhibitor] | 8 | -16 | 3 | 2.0*[inhibitor] | 101 | -1 | 98
Cn1nnnc1SCC(=O)Nc1ccccc1Cc1ccccc1 | 3.0*[inhibitor] | 11 | -24 | 2 | 3.0*[inhibitor] | 100 | -2 | 102
CCN(CC)CCN(C(=O)CCOc1ccccc1)c1nc2c(F)cc(F)cc2s1 | 106 | 2 | 17 | 6 | 148* | 142 | 33 | 107
CCc1nc2ccc(C(=O)NCCCN3CCN(c4ccccc4F)CC3)cc2nc1CC | 107 | -12 | 19 | 7 | 137* | 145 | 31 | 104
CN(C)CCN(C(=O)/C=C/c1cccs1)c1nc2ccc(F)cc2s1 | 102 | -4 | 21 | -11 | 127 | · | · | ·
O=C(CSc1nnc(-c2ccncc2)n1-c1ccc(Cl)cc1)NCc1cccs1 | 124* | -1 | 9 | -11 | 120 | 102 | -3 | 102
O=C(Nc1nc2c(s1)CN(Cc1ccccc1)CC2)C1CCC1 | 110 | 22 | 2 | -31 | 116 | · | · | ·
CCCCOc1ccc(OCCCN2CCOCC2)cc1 | 92 | -3 | 3 | 11 | 94 | · | · | ·
COc1ccc(C2c3c(ncn(CCN4CCOCC4)c3=N)Oc3ccc4ccccc4c32)cc1 (stereo not drawn) | 102 | -9 | 7 | -10 | 165* | 127 | 23 | 103
Cc1ccc(/C=C2/NC(=O)N(Cc3ccccc3)C2=O)o1 | 108 | 9 | 1 | -83 | 2.0*[inhibitor] | 89 | 1 | 95
Cc1ccc(NC(=O)CCNS(=O)(=O)c2ccccc2)c(C(=O)c2ccccc2)c1 | 138* | -6 | 1 | 0 | 110 | 100 | 2 | 104
SMILES | MEKK3 PB1 HTS | SKN-1 block | MEKK2 mut-MEK5 | CendR NRP1 mod | MEKK2 WT-MEK5 | MEKK2wt confirm | MEKK2mut-MEK5 | MEKK3-MEK5 inh
COCCn1nnnc1CN(Cc1cccnc1)Cc1cc2cc(OC)ccc2[nH]c1=O | 102 | -11 | 2 | 5 | 103 | · | · | ·
COc1ccc(/C=C/CN2CCCC(CO)(Cc3cccc(Cl)c3)C2)cc1 (stereo not drawn) | 110 | 12 | 6 | -8 | 159* | 113 | 15 | 102
CCN(CC)c1nc(OCCNC(=O)Nc2ccccc2)nc(N(CC)CC)n1 | 111 | 10 | 24* | 7 | 118 | 95 | -9 | 96
COc1ccc(-c2cc(CCCC(=O)NCCc3ccccc3)no2)cc1 | 0.0*[inhibitor] | 4 | -26 | 12 | -15*[inhibitor] | 100 | -3 | 104
O=C(COc1ccccc1)NC1CCSC1=O (stereo not drawn) | 103 | -1 | 0 | 3 | 103 | · | · | ·
O=C(Nc1cc([N+](=O)[O-])ccc1F)C1CC1 | 130* | 0 | 1 | 1 | 102 | 97 | -13 | 100
Cc1ccc(S(=O)(=O)NCCC(=O)NCc2ccccc2)cc1 | 110 | -13 | 7 | 4 | 107 | · | · | ·
Cn1c(/C=N/Nc2nc3ccccc3[nH]2)nc2ccccc21 | 108 | 13 | 1 | -11 | 104 | · | · | ·
C=CCC(NCc1ccco1)c1ccc(OC)c(OC)c1 (stereo not drawn) | 0.0*[inhibitor] | -1 | -16 | 4 | -1.0*[inhibitor] | 93 | -5 | 98
CCOC(=O)c1sc2nc(C(C)C)c3c(c2c1N)CC(C)(C)OC3 | 101 | 1 | 6 | 8 | 104 | · | · | ·
C=CCN(C(=O)CNS(=O)(=O)c1ccccc1)C(C(=O)NCCOC)c1cccnc1 (stereo not drawn) | 105 | 8 | 13 | -6 | 109 | · | · | ·
Cc1c(C(=O)NCCC#N)sc(=O)n1Cc1ccc(C(=O)N(C)C)cc1 | · | -1 | · | -2 | · | · | · | ·
COc1ccccc1-n1c(SCC(N)=O)nnc1-c1ccc(S(=O)(=O)N2CCCCC2)cc1 | 98 | 6 | 0 | 0 | 99 | · | · | ·
CCOP(=O)(c1ccccc1)C(O)c1ccc(Br)cc1 (stereo not drawn) | 134* | 3 | 0 | 4 | 106 | 97 | -8 | 91
CCCCN(C)C1CCN(C(=S)Nc2ccc(OCC)cc2)CC1 | 94 | -6 | -12 | -9 | 86 | · | · | ·
CC(C)NC(=O)N[C@H]1CC[C@H](CC(=O)NCc2ccc(Oc3ccccc3)cc2)O[C@@H]1CO | · | -12 | · | -17 | · | · | · | ·
Cc1ncc([N+](=O)[O-])n1CCO | 86 | -8 | 5 | -18 | 103 | · | · | ·
N#C/C(=C\Nc1ccc2cn[nH]c2c1)c1nc(-c2ccc(Cl)cc2)cs1 | 95 | 25 | -11 | -47 | 83 | · | · | ·

Screens (PubChem BioAssay)
